The record followed here is PubChem BioAssay (NCI).

Test in all cases: NCI-60 one-dose screen, 48 h (100 = growth as untreated, 0 = no growth, -100 = all killed)
For one experiment, the system named is NCI-H23 lung. The settings on record: 10 µM unless noted.
The next experiment deals with NCI-H226 lung. The settings on record: 10 µM unless noted.
For another experiment, the system named is NCI-H322M lung. The settings on record: 10 µM unless noted.
The next experiment relates to HOP-62 NSCLC. Conditions: 10 µM unless noted.
For the next experiment, the system named is NCI-H460 lung. Conditions: 10 µM unless noted.
The test system of the next experiment is HOP-92 NSCLC. The settings on record: 10 µM unless noted.
For the next experiment, the system named is NCI-H522 lung. The settings on record: 10 µM unless noted.
The test system of a further experiment is A549/ATCC NSCLC. Conditions: 10 µM unless noted.
The subject of the next experiment is 786-0 renal. The settings on record: 10 µM unless noted.
The test system of the next experiment is COLO 205 colon. Conditions: 10 µM unless noted.
The next experiment deals with DU-145 prostate. The settings on record: 10 µM unless noted.
The next experiment relates to K-562 leukemia. Conditions: 10 µM unless noted.
The subject of the next experiment is MALME-3M melanoma. Conditions: 10 µM unless noted.
A further experiment relates to MDA-MB-231 breast. Conditions: 10 µM unless noted.
The test system of another experiment is RXF 393 renal. The settings on record: 10 µM unless noted.
For another experiment, the system named is SF-268 CNS. Conditions: 10 µM unless noted.
The next experiment deals with SF-295 CNS. The settings on record: 10 µM unless noted.
In the next experiment the test system is SF-539 CNS. The settings on record: 10 µM unless noted.
The next experiment concerns UACC-257 melanoma. The settings on record: 10 µM.
Another experiment has as its system M14 melanoma. Conditions: 10 µM unless noted.

Structures are written as SMILES. This is part of a sample that, as a whole, favours compounds with a hit. Of some 83,000 tested, about 20% had one in any assay.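 The endpoint reported here, percent growth, reads 100 for growth as untreated, 0 for no net growth and -100 for all cells dead.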 Values without a mark were called inactive. Active and inactive are the calls of the source. Rule for the calls: active = growth percent below 10; inactive = the rest.

With `NC(=O)C(=Cc1ccc(Cl)cc1)C(N)=O`, the growth with NCI-H23 lung is 74.5%; with NCI-H226 lung, 65.3%; in the experiment on NCI-H322M lung, 79.6%; in the experiment with HOP-62 NSCLC, 95.9%; in the experiment on NCI-H460 lung, 89%; in the experiment with HOP-92 NSCLC it was 34.8%. For the same molecule, the growth in the experiment with NCI-H522 lung was 46.5%; in the experiment with A549/ATCC NSCLC, 74.5%; in the experiment on 786-0 renal, 70.7%; in the experiment with COLO 205 colon, 81.3%; in the experiment with DU-145 prostate it was 39.7%; in the experiment with K-562 leukemia, 31.8%. In addition, the growth in the experiment with MALME-3M melanoma is 82%; with MDA-MB-231 breast it was 80.3%; in the experiment with RXF 393 renal, 62.9%; in the experiment with SF-268 CNS, 84.8%; with SF-295 CNS, 71.9%; in the experiment on SF-539 CNS, 55.6%. The growth with UACC-257 melanoma is 68.3%; in the experiment with M14 melanoma, 70.3%.
With `CNC(=O)c1cc(Oc2ccc3nc(NC(=O)c4ccc(CN5CCCN(C)CC5)c(C(F)(F)F)c4)sc3c2)ccn1`, the growth with NCI-H23 lung is 23%; in the experiment with NCI-H226 lung, 82.9%; in the experiment on NCI-H322M lung it was 32.2%; with HOP-62 NSCLC it was 11.5%; in the experiment on NCI-H460 lung, 5.57% (active); with HOP-92 NSCLC it was 37.7%. For the same molecule, the growth was -56.6% (active) in the experiment on NCI-H522 lung; 39.9% with A549/ATCC NSCLC; -76.3% (active) in the experiment with 786-0 renal; -64.4% (active) in the experiment on COLO 205 colon; 40.2% in the experiment on DU-145 prostate; -39.9% (active) in the experiment with K-562 leukemia. Besides, the growth in the experiment with MALME-3M melanoma was -69.7% (active); in the experiment with MDA-MB-231 breast, -21.9% (active); with RXF 393 renal, -46.4% (active); with SF-268 CNS it was 58%; in the experiment on SF-295 CNS, -34.8% (active); in the experiment with SF-539 CNS, -82.5% (active). The growth in the experiment on UACC-257 melanoma is -88.4% (active); with M14 melanoma, -88% (active).
On to `CN(c1ccc(Br)cc1)S(=O)(=O)c1ccc(-c2cnc(C3CC3)o2)cc1`, for which the growth in the experiment with NCI-H23 lung was 20%; in the experiment on NCI-H226 lung, 62.4%; in the experiment on NCI-H322M lung it was 46.5%; in the experiment with HOP-62 NSCLC, 41.3%; in the experiment with NCI-H460 lung, 16.8%; with HOP-92 NSCLC, 87.1%. Further, the growth in the experiment on NCI-H522 lung is 16.8%; with A549/ATCC NSCLC, 26.3%; with 786-0 renal, 52.9%; with COLO 205 colon, 4.79% (active); with DU-145 prostate, 26.2%; with K-562 leukemia, 7.96% (active). The growth was 63.8% in the experiment with MALME-3M melanoma; 29.9% in the experiment on MDA-MB-231 breast; 6.23% (active) with RXF 393 renal; 65.9% in the experiment with SF-268 CNS; -0.0962% (active) in the experiment with SF-295 CNS; 1.56% (active) in the experiment with SF-539 CNS. For the same molecule, the growth with UACC-257 melanoma is 67.3%; in the experiment on M14 melanoma it was 8.2% (active).
On to `N#C/C(=C\c1ccc(Cl)cc1Cl)C(N)=O`, for which the growth in the experiment with NCI-H23 lung is 104%; in the experiment on NCI-H226 lung it was 109%; in the experiment on NCI-H322M lung, 100%; with HOP-62 NSCLC, 101%; in the experiment on NCI-H460 lung, 106%; in the experiment with HOP-92 NSCLC, 122%. Also, the growth with NCI-H522 lung is 93.9%; with A549/ATCC NSCLC it was 109%; with 786-0 renal, 101%; in the experiment on COLO 205 colon, 117%; with DU-145 prostate, 114%; in the experiment on K-562 leukemia it was 80.3%. The growth with MALME-3M melanoma was 105%; with MDA-MB-231 breast, 100%; in the experiment with RXF 393 renal it was 102%; in the experiment on SF-268 CNS it was 101%; with SF-295 CNS, 107%; in the experiment with SF-539 CNS, 104%. The growth in the experiment on UACC-257 melanoma was 109%; in the experiment with M14 melanoma it was 99.4%.
Regarding `Nc1nc(-c2cccc([N+](=O)[O-])c2)c(N=Nc2ccccc2[N+](=O)[O-])s1`, the growth in the experiment on NCI-H23 lung is 3.8% (active); with NCI-H226 lung, 4.17% (active); in the experiment on NCI-H322M lung it was 76.7%; with HOP-62 NSCLC it was -36.1% (active); with NCI-H460 lung, 39.5%; in the experiment on HOP-92 NSCLC it was -28.4% (active). Also, the growth in the experiment on NCI-H522 lung was 26.4%; with A549/ATCC NSCLC, 36.1%; in the experiment with 786-0 renal, -66.4% (active); with COLO 205 colon it was 93.7%; with DU-145 prostate, 37.4%; in the experiment on K-562 leukemia it was 50.8%. The growth with MALME-3M melanoma was 53.9%; in the experiment with MDA-MB-231 breast it was -54.1% (active); in the experiment on RXF 393 renal, -67.7% (active); in the experiment with SF-268 CNS, 19.6%; in the experiment on SF-295 CNS, 26.6%; in the experiment with SF-539 CNS, -73.3% (active). The results for the growth with UACC-257 melanoma and with M14 melanoma were 103% and 50.7%, respectively.
Take `NC(=O)c1c(NC(=O)c2cccc(OC(F)(F)F)c2)sc2c1CCC(=O)C2`: the growth was 25.8% in the experiment with NCI-H23 lung; 80.1% in the experiment with NCI-H226 lung; 110% in the experiment on NCI-H322M lung; 102% with HOP-62 NSCLC; 96.6% in the experiment on NCI-H460 lung; 71.6% in the experiment with HOP-92 NSCLC. The growth was 20.6% in the experiment with NCI-H522 lung; 74.7% with A549/ATCC NSCLC; 89.4% in the experiment on 786-0 renal; 85.7% in the experiment on COLO 205 colon; 107% with DU-145 prostate; 13.5% with K-562 leukemia. The growth is 81.3% in the experiment on MALME-3M melanoma; 63.3% with MDA-MB-231 breast; 36.4% in the experiment with RXF 393 renal; 55.7% with SF-268 CNS; 46.1% in the experiment with SF-295 CNS; 25.7% in the experiment on SF-539 CNS. The growth with UACC-257 melanoma was 81.8%; with M14 melanoma, 37.6%.
Turning to `COc1cc(CNC(=O)Cc2ccccc2[N+](=O)[O-])ccc1OCC(=O)NO`, the growth in the experiment with NCI-H23 lung is 102%; with NCI-H226 lung, 100%; with NCI-H322M lung, 107%; in the experiment with HOP-62 NSCLC it was 102%; in the experiment with NCI-H460 lung, 114%; in the experiment with HOP-92 NSCLC, 101%. The growth with NCI-H522 lung was 102%; in the experiment with A549/ATCC NSCLC, 106%; with 786-0 renal it was 106%; in the experiment with COLO 205 colon it was 104%; with DU-145 prostate it was 108%; in the experiment with K-562 leukemia, 105%. The growth in the experiment with MALME-3M melanoma is 100%; with MDA-MB-231 breast, 102%; with RXF 393 renal, 116%; in the experiment on SF-268 CNS, 102%; with SF-295 CNS it was 105%; in the experiment on SF-539 CNS, 95.9%. The growth with UACC-257 melanoma was 105%; in the experiment on M14 melanoma, 101%.
